Assay [1] is described as follows: Nuclear factor erythroid 2-related factor 2/antioxidant responsive element (Nrf2/ARE) small molecule agonists: qHTS cell viability counter screen in human keratinocytes (AID 1919968; active = well fitted curve in the direction sought with a large enough effect in the repeat runs; an effect the other way counts as inactive or inconclusive; also: nearly all actives have a fitted effect of over 55% in size; also: potency is read from the fitted curve at half-maximal effect). The method in brief: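 Viability counter-screen: KeratinoSens reporter cells, DMSO-delivered compounds, 23 h at 37 C, CellTiter-Fluor fluorescence.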
In general terms: In qHTS, concentration-response curves come from the screen itself.

Assay [2] in a line: Nuclear factor erythroid 2-related factor 2/antioxidant responsive element (Nrf2/ARE) small molecule agonists: luciferase reporter gene qHTS assay in human keratinocytes (AID 1919969). Also: nearly all actives have a fitted effect of over 35% in size. For orientation: A reporter such as luciferase makes a cellular process visible.
Assay [3] has as its target Gonadotropin-releasing hormone receptor (Homo sapiens) (UniProt P30968). The experiment in a line: Human gonadotropin-releasing hormone receptor (GnRHR) small molecule agonists, calcium flux assay in GnRHR-HEK293 cells (AID 1920063). Also: nearly all actives have a fitted effect of over 35% in size. In short, it runs like this: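 Tox21-format agonist screen using human GnRHR-expressing HEK293 cells and a fluorescent calcium dye; kinetic 3-min fluorescence reading after compound addition, 15-point concentration series run in triplicate.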

The target of assay [4] is KiSS-1 receptor (Homo sapiens) (UniProt Q969F8). The experiment in a line: Human kisspeptin (KISS1R) small molecule agonists, calcium flux assay in KISS1R-HEK293 cells (AID 1920064; active = well fitted curve in the direction sought with a large enough effect in the repeat runs; an effect the other way counts as inactive or inconclusive). The method in brief: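 Intracellular calcium mobilization in KISS1R-HEK293 cells was recorded by fluorescence (Ex/Em 480/540) for 3 min following compound addition to cells pre-loaded 1 h with calcium dye.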
KiSS-1 receptor (Homo sapiens), sequence (Q969F8 whole entry, looked up): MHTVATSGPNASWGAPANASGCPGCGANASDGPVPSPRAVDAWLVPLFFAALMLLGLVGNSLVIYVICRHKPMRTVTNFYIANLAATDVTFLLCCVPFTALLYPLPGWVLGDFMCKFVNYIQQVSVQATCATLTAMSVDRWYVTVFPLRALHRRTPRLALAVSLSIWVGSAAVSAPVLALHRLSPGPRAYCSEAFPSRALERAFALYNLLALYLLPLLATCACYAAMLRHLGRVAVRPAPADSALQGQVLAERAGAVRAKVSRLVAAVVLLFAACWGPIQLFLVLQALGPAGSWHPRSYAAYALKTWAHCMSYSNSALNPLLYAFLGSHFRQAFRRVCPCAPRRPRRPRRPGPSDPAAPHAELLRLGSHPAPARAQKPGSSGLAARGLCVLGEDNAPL

Assay [5] is described as follows: p53 small molecule agonists, cell-based qHTS assay with human liver microsomes: qHTS cell viability counter screen (AID 1963579). Also: nearly all actives have a fitted effect of over 45% in size. Also: potency is read from the fitted curve at half-maximal effect. The method in brief: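 p53RE-bla cells, 4,000/well, dosed 5 hours after plating, with human liver microsomes (0.5 mg/mL final) plus NADPH (0.5 mg/mL final), 16 hours at 37 C. Viability read as CellTiter-Glo luminescence after 30 min at room temperature.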

The nature of assay [6]: p53 small molecule agonists, cell-based qHTS assay with rat liver microsomes: qHTS cell viability counter screen (AID 1963580). Also: nearly all actives have a fitted effect of over 45% in size. In short, it runs like this:
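In HCT-116 cells carrying a p53 response element-bla reporter, compounds were metabolically activated in situ by rat liver microsomes with NADPH over 16 h. Cell ATP content then served as the cytotoxicity measure.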

Assay [7] can be described thus: p53 small molecule agonists, cell-based qHTS assay: qHTS cell viability counter screen (AID 1963581). Also: nearly all actives have a fitted effect of over 45% in size. The method in brief: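 Compounds are pinned onto HCT-116 p53RE-bla cells and left 16 h at 37 C. Following the reporter FRET read, ATP is quantified by CellTiter-Glo luminescence after 30 min at room temperature.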
In assay [8] the target is 5-hydroxytryptamine receptor 2A (Homo sapiens) (UniProt P28223). The experiment in a line: 5-hydroxytryptamine receptor 2A (HTR2A) small molecule antagonists, cell-based qHTS assay (AID 1963586). Also: nearly all actives have a fitted effect of over 45% in size. The method in brief: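 Antagonist-mode intracellular calcium assay: DOI (4 nM) added after 5 min compound pre-incubation at room temperature to dye-loaded HTR2A-CHO cells. Fluorescence followed for 3 min, sampled every second.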
5-hydroxytryptamine receptor 2A (Homo sapiens), sequence (P28223 whole entry, looked up): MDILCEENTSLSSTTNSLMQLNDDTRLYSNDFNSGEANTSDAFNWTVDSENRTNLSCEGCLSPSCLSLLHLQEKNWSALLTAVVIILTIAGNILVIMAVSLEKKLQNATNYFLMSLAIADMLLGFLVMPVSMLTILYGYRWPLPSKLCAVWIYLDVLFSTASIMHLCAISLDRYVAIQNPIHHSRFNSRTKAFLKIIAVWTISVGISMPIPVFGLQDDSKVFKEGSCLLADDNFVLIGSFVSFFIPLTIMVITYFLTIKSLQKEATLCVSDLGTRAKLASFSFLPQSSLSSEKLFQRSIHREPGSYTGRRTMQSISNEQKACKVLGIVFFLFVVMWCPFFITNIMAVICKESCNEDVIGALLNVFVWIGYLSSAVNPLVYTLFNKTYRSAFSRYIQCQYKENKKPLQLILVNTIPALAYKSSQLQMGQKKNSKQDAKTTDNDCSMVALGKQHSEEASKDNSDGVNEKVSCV

Assay [9] concerns the target Muscarinic acetylcholine receptor M1 (Homo sapiens) (UniProt P11229). The experiment in a line: Cholinergic receptor muscarinic 1 (CHRM1) small molecule antagonists, cell-based qHTS assay (AID 1963588). Also: nearly all actives have a fitted effect of over 40% in size. Also: potency is read from the fitted curve at half-maximal effect. In short, it runs like this:
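CHRM1-CHO calcium-flux assay, antagonist mode. Cells were seeded 18 h, dye-loaded 1 h at 37 C and given compound for 5 min at RT, then acetylcholine was added at 50nM. FDSS fluorescence was read 3 min; 15 concentrations, three runs.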

Assay [10] has the same target. The experiment in a line: Cholinergic receptor muscarinic 1 (CHRM1) small molecule agonists, cell-based qHTS assay (AID 1963589). Also: nearly all actives have a fitted effect of over 35% in size. The method in brief: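 Stable CHRM1-CHO cells (human receptor) were incubated 18 h, dye-loaded for 1 h at 37 C and exposed to test compounds for agonist activity, with calcium-dependent fluorescence followed kinetically.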
Assay [11] is described as follows: cAMP Responsive Elements (CRE) small molecule agonists, cell-based qHTS assay (AID 1963590). In short, it runs like this: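 FRET-based beta-lactamase readout (LiveBLAzer B/G, 2 h RT) quantified CRE activation in HEK 293T CRE-bla cells after 3 h treatment with DMSO-dissolved compounds.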
Assay [12] in a line: cAMP Responsive Elements (CRE) small molecule antagonists, cell-based qHTS assay (AID 1963591; active = well fitted inhibition curve with a large enough effect in the signal ratio in the repeat runs, not every such curve was filed as active; the % refers to the signal ratio). In short, it runs like this: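 qHTS in CRE-bla HEK 293T cells: compound in DMSO, then 0.25 uM NKH477 (final), 3 h at 37 °C/5% CO2; beta-lactamase FRET read-out after 2 h substrate incubation.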
Assay [13] concerns the target Beta-2 adrenergic receptor (Homo sapiens) (UniProt P07550). The experiment in a line: Adrenergic beta2 receptor (ADRB2) small molecule antagonists, cell-based qHTS assay (AID 1963592). Also: series mostly up to about 92 µM; nearly all actives have a fitted effect of over 50% in size. The method in brief: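 Cells (CHO, stable ADRB2 overexpression) incubated 18-20hr at 37C; compounds added from DMSO; agonist mix (1nM isoproterenol, 100uM IBMX, 25uM Ro-20-1724) added; 0.5hr RT; d2-cAMP and anti-cAMP-cryptate added; 1hr RT; 665/615 nm read.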

The target is the same in assay [14]. The experiment in a line: Adrenergic beta2 receptor (ADRB2) small molecule agonists, cell-based qHTS assay (AID 1963593).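 Also: CHO cells stably overexpressing human ADRB2.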 In short, it runs like this:
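CHO cells stably over-expressing ADRB2 were plated overnight at 37C, then dosed with compounds plus a stimulation mix containing 100uM IBMX and 25uM Ro-20-1724 for 0.5hr at room temperature. cAMP was measured by HTRF competition, 1hr.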

For assay [15], the target named is D(2) dopamine receptor (Homo sapiens) (UniProt P14416). The experiment in a line: Dopamine D2 receptor (DRD2) small molecule agonists, cell-based qHTS assay (AID 1963594). Also: nearly all actives have a fitted effect of over 35% in size. The method in brief: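 HEK293 cells stably expressing DRD2 were cultured 24 h at 37 C, then given Ro20-1724 (0.1 mM final) and compounds for 10 min at room temperature. NKH477 (200nM) was then added for 30 min. cAMP was read by HTRF.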
D(2) dopamine receptor (Homo sapiens), sequence (P14416 whole entry, looked up): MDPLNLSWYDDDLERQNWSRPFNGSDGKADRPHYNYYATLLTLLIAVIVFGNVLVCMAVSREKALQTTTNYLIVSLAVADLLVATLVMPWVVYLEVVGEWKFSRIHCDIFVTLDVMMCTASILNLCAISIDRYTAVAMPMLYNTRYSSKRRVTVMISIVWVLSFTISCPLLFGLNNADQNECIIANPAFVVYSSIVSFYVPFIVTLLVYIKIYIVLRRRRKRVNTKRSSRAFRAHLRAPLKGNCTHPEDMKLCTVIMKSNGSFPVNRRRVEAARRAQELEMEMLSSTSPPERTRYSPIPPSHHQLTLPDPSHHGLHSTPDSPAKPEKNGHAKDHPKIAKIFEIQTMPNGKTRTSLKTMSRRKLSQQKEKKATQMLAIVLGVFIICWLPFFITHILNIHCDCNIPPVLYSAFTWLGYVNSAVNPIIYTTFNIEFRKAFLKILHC

Assay [16] has the same target. The experiment in a line: Dopamine D2 receptor (DRD2) small molecule antagonists, cell-based qHTS assay (AID 1963595; active = well fitted inhibition curve with a large enough effect in the signal ratio in the repeat runs, with a control signal flat; the % refers to the signal ratio). In short, it runs like this:
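Human DRD2 antagonist qHTS measuring cAMP by HTRF. The cells are exposed to compound for 10 min, then to NKH477 (200 nM) and quinpirole (12 nM) for 30 min at RT, with Ro20-1724 (0.1 mM) present throughout.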

The target of assay [17] is 5-hydroxytryptamine receptor 2A (Homo sapiens) (UniProt P28223). The experiment in a line: 5-hydroxytryptamine receptor 2A (HTR2A) small molecule agonists, cell-based qHTS assay (AID 1963587). Also: nearly all actives have a fitted effect of over 30% in size. In short, it runs like this:
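HTR2A-CHO cells, plated 18 h at 37 C/5% CO2, dye-loaded 1 h at 37 C; compounds in DMSO added by pin tool (agonist mode). Intracellular calcium flux read as kinetic fluorescence on FDSS over 2 min at 1 s intervals.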

The nature of assay [18]: G protein-coupled receptor (GPCR) small molecule agonists, calcium flux assay: HEK293 wild type cell line counter screen (AID 1920065). The method in brief: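 In this agonist-mode screen, ATP is the positive control and DMSO the vehicle. Cells grow 18 h before a 1 h dye incubation at 37 C; signal is taken at Ex/Em 480/540 over 3 min.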
In general terms: A change in cytosolic calcium serves as a functional read-out for many receptors and channels.

The nature of assay [19]: p53 small molecule agonists, cell-based qHTS assay with rat liver microsomes (AID 1963578). In short, it runs like this:
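p53RE-bla cells, 4,000/well, pre-incubated 5 h, then given compounds plus rat liver microsomes (0.5 mg/mL final) and NADPH (0.5 mg/mL final). Incubation 16 h at 37 C; beta-lactamase reporter read by LiveBLAzer fluorescence after 2 h at room temperature.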

The nature of assay [20]: p53 small molecule agonists, cell-based qHTS assay (AID 1963582; active = well fitted activation curve with a large enough effect in the signal ratio in the repeat runs, not every such curve was filed as active; the % refers to the signal ratio). The method in brief: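 Agonist activity was scored from beta-lactamase FRET fluorescence in p53RE-bla cells treated 16 h at 37 C with compounds in DMSO, substrate incubation being 2 h at room temperature.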

Unmarked numbers belong to inactive results. Inconclusive results are not listed. Activity calls are given as the source filed them. Unless noted, calls follow the shape of the full dose curve.
% is scaled to controls: 0 for no effect and ±100 for the full control effect.

Gonadotropin-releasing hormone receptor (Homo sapiens), sequence (P30968 whole entry, looked up): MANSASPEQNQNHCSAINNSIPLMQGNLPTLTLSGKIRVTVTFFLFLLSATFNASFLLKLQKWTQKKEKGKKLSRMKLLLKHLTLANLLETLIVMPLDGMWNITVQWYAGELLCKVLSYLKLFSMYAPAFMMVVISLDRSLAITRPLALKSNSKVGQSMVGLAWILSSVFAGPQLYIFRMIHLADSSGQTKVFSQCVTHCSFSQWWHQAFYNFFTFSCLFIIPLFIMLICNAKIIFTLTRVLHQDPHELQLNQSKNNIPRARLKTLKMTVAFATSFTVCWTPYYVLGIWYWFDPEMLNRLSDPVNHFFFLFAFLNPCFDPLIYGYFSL
Beta-2 adrenergic receptor (Homo sapiens), sequence (P07550 whole entry, looked up): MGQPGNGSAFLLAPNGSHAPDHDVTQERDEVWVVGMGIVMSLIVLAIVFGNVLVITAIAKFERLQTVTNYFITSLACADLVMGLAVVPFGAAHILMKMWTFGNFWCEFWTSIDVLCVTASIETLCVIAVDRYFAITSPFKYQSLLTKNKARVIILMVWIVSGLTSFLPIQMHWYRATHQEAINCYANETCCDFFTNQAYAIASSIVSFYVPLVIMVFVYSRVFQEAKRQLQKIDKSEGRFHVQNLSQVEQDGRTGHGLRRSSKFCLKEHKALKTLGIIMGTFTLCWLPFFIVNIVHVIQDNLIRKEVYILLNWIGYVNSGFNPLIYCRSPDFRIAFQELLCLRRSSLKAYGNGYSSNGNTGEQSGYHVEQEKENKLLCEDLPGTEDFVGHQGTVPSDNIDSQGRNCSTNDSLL
Muscarinic acetylcholine receptor M1 (Homo sapiens), sequence (P11229 whole entry, looked up): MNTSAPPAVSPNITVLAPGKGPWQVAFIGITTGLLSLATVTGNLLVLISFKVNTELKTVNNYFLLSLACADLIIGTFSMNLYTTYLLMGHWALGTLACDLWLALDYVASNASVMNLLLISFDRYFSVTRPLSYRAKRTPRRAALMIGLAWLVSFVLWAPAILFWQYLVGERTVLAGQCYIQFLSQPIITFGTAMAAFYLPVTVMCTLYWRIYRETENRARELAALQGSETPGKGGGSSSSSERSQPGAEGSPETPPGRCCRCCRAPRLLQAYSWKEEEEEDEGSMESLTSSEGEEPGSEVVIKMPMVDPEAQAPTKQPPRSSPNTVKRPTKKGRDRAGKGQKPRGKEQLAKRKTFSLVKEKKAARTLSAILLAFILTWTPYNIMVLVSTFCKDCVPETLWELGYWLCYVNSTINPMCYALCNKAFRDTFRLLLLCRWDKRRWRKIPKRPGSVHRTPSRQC

For the molecule `O=[N+]([O-])c1cccc(Cl)c1Cl`, the Potency entry in assay [1], in assay [2], in [3], in assay [4], in assay [5] and in assay [6] was “inactive” throughout. For the same molecule, the Potency entry in [7], in [8], in assay [9], in assay [10], in [11] and in assay [12] was “inactive” in each case. The Potency result in assay [13], in assay [14], in assay [15] and in [16] was “inactive” each time.
Turning to `CC[C@H]1OC(=O)[C@H](C)[C@@H](O[C@H]2C[C@@](C)(OC)[C@@H](O)[C@H](C)O2)[C@H](C)[C@@H](O[C@@H]2O[C@H](C)C[C@H](N(C)C)[C@H]2O)[C@](C)(O)C[C@@H](C)/C(=N\OCOCCOC)[C@H](C)[C@@H](O)[C@]1(C)O`, the Potency entry in [1], in assay [2], in [3], in [4], in [5] and in assay [6] was “inactive” throughout. Also, the Potency result in assay [7], in [11], in assay [13], in assay [15] and in assay [16] was “inactive” throughout.
For the molecule `CC1(C)CCC[C@]2(C)[C@H]3CCO[C@]3(C)CC[C@@H]12`, the Potency entry in assay [1], in [2], in assay [3], in assay [4], in assay [5] and in [6] was “inactive” in each case. The Potency entry in [7], in assay [17], in assay [9], in assay [10], in assay [11] and in [12] was “inactive” each time. The Potency result in assay [13], in [14], in assay [15] and in assay [16] was “inactive” each time.
In the case of `CC(C)(C)c1cc(CCC(=O)OCC(COC(=O)CCc2cc(C(C)(C)C)c(O)c(C(C)(C)C)c2)(COC(=O)CCc2cc(C(C)(C)C)c(O)c(C(C)(C)C)c2)COC(=O)CCc2cc(C(C)(C)C)c(O)c(C(C)(C)C)c2)cc(C(C)(C)C)c1O`, the Potency result in assay [1], in [2], in assay [3], in assay [4], in assay [5] and in [6] was “inactive” in each case. Also, the Potency result in assay [7], in assay [8], in assay [17], in assay [9], in [10] and in [11] was “inactive” throughout. The Potency result in assay [12], in assay [13] and in assay [16] was “inactive” in each case.
As for `CC=O`, the figures for the Potency in assay [1], in assay [5] and in [9] were 28.6 µM (active), 47.9 µM (active) and 3.5 µM (active), respectively. Moreover, the Potency result in assay [2], in assay [3], in assay [18], in assay [19], in [10] and in assay [13] was “inactive” throughout. The Potency result in assay [15] is “inactive”.
In the case of `OCCN1CCOCC1`, the Potency entry in assay [1], in [2], in [3], in [4], in assay [5] and in assay [6] was “inactive” throughout. In addition, the Potency result in [7], in [8], in [17], in assay [9], in assay [10] and in assay [12] was “inactive” in each case. Also, the Potency entry in [13], in assay [15] and in assay [16] was “inactive” each time.
Take `O=S(=O)(O)c1cc(S(=O)(=O)O)c2ccc3c(S(=O)(=O)O)cc(S(=O)(=O)O)c4ccc1c2c43`: the activity change, negative = cytotoxicity in assay [1] is 0.791% [at 19 µM]; in [5], -2.1% [at 13.5 µM]; in assay [6] it was 1.49% [at 13.5 µM]; in assay [7] it was -29.1% [at 13.5 µM]. Also, the activity, positive = activation in assay [2] is -1.98% [at 19 µM]. For the same molecule, the activity change in [3] was 0.0619% [at 11.8 µM, active compounds read high]. Also, the activation in assay [18] was 0.205% [at 11.8 µM]; in [19], -1.38% [at 13.6 µM]; in assay [20], 4.26% [at 13.5 µM]; in [17], -0.138% [at 15.9 µM]; in [10] it was -0.115% [at 15.8 µM]; in assay [11], 0.24% [at 19 µM]. The activation in [14] was -12.6% [at 19 µM]; in assay [15], 0.241% [at 19 µM]. In addition, the figures for the activity, negative = inhibition in assay [8] and in assay [9] were -5.22% [at 12.7 µM] and -5.56% [at 12.6 µM], respectively. In addition, the activity change, negative = inhibition in assay [12] is -8.72% [at 18.9 µM]; in assay [13], 1.38% [at 19 µM]; in assay [16], -2.86% [at 18.9 µM].
As for `N[C@@H]1CONC1=O`, the Potency entry in assay [1], in [2], in assay [3], in assay [4], in assay [5] and in [7] was “inactive” throughout. The Potency result in assay [8], in [17], in assay [9], in [10], in assay [11] and in assay [12] was “inactive” in each case. For the same molecule, the Potency entry in assay [13], in assay [14], in assay [15] and in assay [16] was “inactive” each time.

(Values after PubChem BioAssay (Tox21).)
